# High-throughput results from PubChem BioAssay.
# SKKanGAS inh – S. pyogenes SKKanGAS growth inhibitors in kanamycin, primary screen, streptokinase expression inhibitor project, SKKanGAS strain, BacTiter-Glo luminescence; 6 h; inhibition, % at 7.5 µM; 300,000 tested, 1.3% active; AID 1662, 2009;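 active means mean replicate score, as percent of positive control median, at least 50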;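 further: strain carries kanamycin resistance gene driven by streptokinase promoter and grows in 40 µg/ml kanamycin; loss of luminescence reflects streptokinase promoter inhibition or plain growth inhibition; 0% = median of DMSO wells and 100% = positive control at its reference dose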
# IDE act – human IDE activators in live cells, primary screen, fluorescence polarization, HEK cells, FAbeta-B substrate; 340,000 tested, 0.073% active; Insulin-degrading enzyme (Homo sapiens), P14735; activation, % at 5.96 µM; FAbeta-B cleavage; 0% vehicle, 100% cell-free pure enzyme wells;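 active means activation above the mean of all tested compounds plus 3 SD, set per screening campaign, cut at about 17% in these data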
# Granule exo inh – LAMP-1 surface exposure blockers, TALL-104 cells – cell-based, flow cytometry, MLPCN library, primary screen | TALL-104 LAMP-1 surface exposure; cells stimulated with thapsigargin and PMA | inhibition, % at 10 µM | 360,000 tested, 0.66% active | AID 651702, 2012;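 active means inhibition above about 55%, limit read from the data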
# IDE cell inh – human IDE inhibitors in live cells, primary screen, fluorescence polarization, HEK cells, FAbetaB substrate | inhibition, % at 5.59 µM | AID 434962, 2010 | 320,000 tested, 0.41% active | FAbetaB cleavage;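 active means percent inhibition above the average of all tested compounds plus 3 SD, set per screening campaign, cut at about 16% in these data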;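 further: IDE supplied by intact live HEK cells; FP after avidin binding of uncleaved biotin substrate so inhibition keeps polarization high; 0% = DMSO wells and 100% = 60 µM reference IDE inhibitor Ii1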
# PP5 inh – PP5 phosphatase inhibitors, primary screen, biochemical, fluorescence. AID 1987, 2009. inhibition, % at 6.7 µM. purified PP5c, OMFP substrate fluorescence. Serine/threonine-protein phosphatase 5 (Homo sapiens), P53041. 320,000 tested, 0.18% active;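 active means inhibition above the campaign's mean inhibition across all tested compounds plus 3 SD, cut at about 9.5% in these data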;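 further: 0% = DMSO only and 100% = 100 µM cantharidin control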
# PP1 inh – PP1-alpha phosphatase inhibitors, primary screen, counter-screen for PP5 inhibitor project, biochemical, fluorescence, OMFP substrate, single point; Serine/threonine-protein phosphatase PP1-alpha catalytic subunit (Homo sapiens), P62136; purified PP1alpha; inhibition, % at 6.7 µM; 320,000 tested, 0.9% active; AID 2235, 2010;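 active means inhibition above the mean inhibition of all tested compounds plus 3 SD, computed separately for each screening campaign, cut at about 15% in these data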
# Target sequence (P62136 whole entry, looked up): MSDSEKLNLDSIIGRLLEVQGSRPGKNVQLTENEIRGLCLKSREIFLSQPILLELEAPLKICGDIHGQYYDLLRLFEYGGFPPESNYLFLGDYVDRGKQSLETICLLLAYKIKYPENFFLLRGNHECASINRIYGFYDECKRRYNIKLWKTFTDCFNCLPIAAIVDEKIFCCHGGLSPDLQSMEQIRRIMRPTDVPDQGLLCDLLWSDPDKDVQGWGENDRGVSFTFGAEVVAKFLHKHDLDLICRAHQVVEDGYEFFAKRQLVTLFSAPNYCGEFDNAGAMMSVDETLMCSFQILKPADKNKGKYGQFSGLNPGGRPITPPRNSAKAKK
# * marks the source's active call; other numbers are inactive results; ? = inconclusive; · = not tested or not shown. The list is not random: actives were taken first. Their share in the collection is about 2.8%.
SMILES,SKKanGAS inh,IDE act,Granule exo inh,IDE cell inh,PP5 inh,PP1 inh
O=C(NCCNC(=O)c1ccc(-c2ccc(Cl)c(Cl)c2)o1)c1cnccn1,-8,3,9,0,2,1
O=C(CN1C(=O)NC2(CCCCCC2)C1=O)NCc1ccccc1Cl,·,-5,4,-2,·,·
CC(C)C[C@H](NC(=O)c1[nH]cnc1C(=O)N[C@H](C)c1ccccc1)C(=O)OCc1ccccc1,73*,-1,47,2,4,5
CN(CCO)c1ccc(C=NNc2ccc([N+](=O)[O-])cc2S(=O)(=O)Nc2ccccc2C(=O)O)cc1,·,·,13,0,·,·
O=C(/C=C/c1ccc(OCCCF)cc1)Nc1ccnc(-c2ccncc2)n1,24,3,24,12,3,16*
O=C(NCc1cccc(C(F)(F)F)c1)c1ccc2c(c1)OCCO2,-1,0,-6,-1,1,1
O=C1/C(=C/c2ccc(F)cc2)SC(=S)N1CC(=O)N1CCCCC1c1cccnc1 (centres undefined),-3,9,27,7,1,16*
COC(=O)c1cccc(C(=O)N2CCCC(Nc3ccc(C)c(C)c3)C2)c1 (centres undefined),2,4,4,1,-2,-3
CCn1c(=O)c(C(=O)CN2c3ccccc3CC2C)c(N)n(Cc2ccccc2)c1=O (centres undefined),8,1,2,4,0,16*
COc1ccc(-c2csc(NC(=O)CN3C(=O)C4CC=CCC4C3=O)n2)cc1 (centres undefined),·,0,-7,3,4,-3
CCCC(=O)c1ccc(N2CCOCC2)c(F)c1,-4,2,2,-1,-1,-2
O=C(Nc1ccc(C(=O)O)cc1)/C(=C\C=C\c1ccccc1)NC(=O)c1ccccc1Br,12,6,0,-1,3,3
O=C(NNC(=S)NC(=O)c1cccnc1)c1ccc(Cl)cc1,52*,1,-6,0,4,4
CC(/C=N/N1CCN(c2ccccn2)CC1)=C\c1ccccc1,-2,1,76*,6,-2,-2
C=CCn1c(NS(=O)(=O)c2ccccc2)c(S(=O)(=O)c2ccc(C)cc2)c2nc3ccccc3nc21,27,2,-1,7,13*,30*
CCOc1ccc(N(C)c2ccc(/C=C3/SC(=S)NC3=O)cc2)cc1,65*,-38,7,14,2,1
COc1ccc2c(c1)c(=O)oc1c(C)c(OCc3ccc(C(=O)O)cc3)ccc12,52*,-1,-3,-10,-2,-5
Cc1nc(N2CCC(C)CC2)c2c(C)c(C(=O)Nc3cccc(C(F)(F)F)c3)sc2n1,21,3,-4,-1,4,-4
O=C(NCCOc1ccccc1)c1ccc2c(c1)S(=O)(=O)c1cc(Cl)ccc1C2=O,·,1,-4,6,·,·
CCOc1ccc(N(CC(=O)N2CCOCC2)S(=O)(=O)c2ccc(F)cc2)cc1,-5,-6,0,-4,-1,-2
Cc1ccc(-c2csc(NC(=O)CSc3nnc4c(n3)[nH]c3ccccc34)n2)cc1,·,-3,3,-3,0,17*
c1ccc(-c2sc3ccccc3c2-c2ccc(OCCN3CCOCC3)cc2)cc1,·,3,-3,3,·,·
O=C1C=CC(=O)c2c(O)c(N3CCN(CCOCCO)CC3)c(Br)c(O)c21,·,4,62*,·,·,·
O=C1NC(=S)/C(=C\c2ccc(-c3ccccc3Cl)o2)S1,114*,5,-2,2,2,12
COc1cccc(-c2coc3c(C)c4oc(=O)c(CC(=O)O)c(C)c4cc23)c1,17,-1,18,7,1,1
SMILES,SKKanGAS inh,IDE act,Granule exo inh,IDE cell inh,PP5 inh,PP1 inh
Cc1ccc(C(=O)N/C(=C\c2ccc([N+](=O)[O-])cc2)C(=O)NCCc2ccccc2)cc1,0,4,0,-3,-1,17*
CC12CCC(C(=O)Nc3c(Cl)cccc3Cl)(C(Br)C1=O)C2(C)C (centres undefined),3,-2,-7,3,3,-1
Cn1c(NC(=O)c2ccco2)c(-c2ccccc2)c(=O)c2ccccc21,-5,-1,-1,3,-1,0
CCCc1[nH]n(-c2ccc([N+](=O)[O-])cc2)c(=O)c1C=NCCc1c[nH]c2ccccc12,9,3,90*,-6,5,-5
O=C(Nc1ccc(-n2nncc2-c2ccco2)cc1)c1cccc(F)c1,7,3,2,2,0,1
CCC(C)c1ccccc1NC(=O)COC(=O)C1=COCCO1 (centres undefined),4,3,1,1,1,1
Oc1ccc(F)c2cccnc12,-17,5,2,2,1,1
Cc1cccnc1NC(=O)Nc1cccc(Cl)c1,4,2,-18,-2,1,1
COc1ccc(NC(=O)C(=O)NNC(=O)C(C)Oc2ccc(Cl)cc2Cl)cc1 (centres undefined),71*,6,-8,-1,3,4
COc1ccc(OC)c(NC(=O)C(=O)NNC(=O)COc2ccc(Br)cc2C)c1,121*,7,2,5,-2,7
Cc1ccc2c(c1)c1c3n2CCCNC3CCC1 (centres undefined),-13,-4,0,7,7,-8
O=C1/C(=N\S(=O)(=O)c2cccs2)C([n+]2ccc(CCCc3ccccc3)cc2)=C([O-])c2ccccc21,110*,·,6,5,5,4
CCOC(=O)C1=NN(C(=O)c2cccc(Br)c2)C(O)(C(C)(C)C)C1 (centres undefined),90*,·,·,0,2,0
C=C(C)C(=O)Nc1cccc(C2=NOC3(C2)C[C@@H](C(N)=O)N(C(=O)C(=C)C)C3)c1 (some centres undefined),-1,-3,-5,2,1,5
O=C(O)CN1C(=O)/C(=C\c2cc(Br)ccc2OCc2ccc(F)cc2)SC1=S,?,3,-8,5,4,17*
Cc1ccc(S(=O)(=O)n2cc(CO)c3ccccc32)cc1,·,3,13,·,·,·
COc1ccc(-c2nn(-c3ccccc3)cc2C(=O)NC2CCCCC2C)cc1 (centres undefined),23,3,0,0,0,-5
CC(C)=CCC[C@H](C)C[C@@H]1Cc2[nH][nH]c(=O)c2[C@H](c2ccc(Cl)cc2)O1,·,·,1,·,·,·
CC1(C)c2ccccc2-n2c1cc1oc(=O)cc(O)c1c2=O,96*,4,-2,4,1,6
O=C(NNC(=S)NC(=O)c1cccs1)c1ccc(NC(=O)c2ccccc2)cc1,92*,3,-4,0,-1,8
CCCCc1c(C)nn(-c2nnc3c4ccccc4n(C)c3n2)c1C,29,1,12,1,0,17*
